# According to PubChem BioAssay (NCATS):
# Records with an inconclusive call do not appear. A call without a number means that no potency is given here. The source made the active and inactive calls. Calls follow the shape of the dose curve; as a rule, active = well fitted curve in the direction sought with a large enough effect; inconclusive = small, poorly fitted or top-dose-only effect, or another doubt; inactive = no such curve, though single readings can be large; an effect the other way counts as inactive or inconclusive.
# Key:
# MCC-13 = assay: qHTS assay to identify novel small-molecules to repurpose for Merkel cell carcinoma treatment (AID 1296009); conditions: MCC and control cell lines, CellTiter-Glo viability, 72 h; series mostly up to 46 µM; also: nearly all actives have a fitted effect of over 60% in size
# Method in brief: (§1)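 Cells were treated for 72 hr at 37 degree celsius with compounds in 8- or 11-point dose response. Viability was read by CellTiter-Glo luminescence, normalized to no-cell (cytotoxicity) and DMSO controls.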
# MCC-26 = assay: as above; conditions: MCC and control cell lines, CellTiter-Glo viability, 72 h; series mostly up to 46 µM
# Method in brief: as §1
# MKL-1 = assay: as above; conditions: MCC and control cell lines, CellTiter-Glo viability, 72 h; series mostly up to 46 µM
# Method in brief: as §1
# MKL-2 = assay: as above; conditions: MCC and control cell lines, CellTiter-Glo viability, 72 h; series mostly up to 46 µM
# Method in brief: as §1
# UISO = assay: as above; conditions: MCC and control cell lines, CellTiter-Glo viability, 72 h; series mostly up to 46 µM
# Method in brief: as §1
# WaGa = assay: as above; conditions: MCC and control cell lines, CellTiter-Glo viability, 72 h; series mostly up to 46 µM
# Method in brief: as §1
# C33A = assay: Primary qHTS to identify gynecologic anti-cancer compounds using libraries of approved drugs and bioactive compounds (AID 1345084); conditions: Gynecologic cancer cell panel viability, ATPlite luminescence, 48 h; series mostly up to 57.5 µM; also: nearly all actives have a fitted effect of over 55% in size
# Method in brief: (§2)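 In this quantitative HTS, cell killing is estimated from loss of ATP-dependent luciferase light. Cells see five compound concentrations over a 48 h exposure.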
# CAOV3 = assay: as above; conditions: Gynecologic cancer cell panel viability, ATPlite luminescence, 48 h; series mostly up to 57.5 µM
# Method in brief: as §2
# CASKI = assay: as above; conditions: Gynecologic cancer cell panel viability, ATPlite luminescence, 48 h; series mostly up to 57.5 µM
# Method in brief: as §2
# Es-2 = assay: as above; conditions: Gynecologic cancer cell panel viability, ATPlite luminescence, 48 h; series mostly up to 57.5 µM
# Method in brief: as §2
# HeLa = assay: as above; conditions: Gynecologic cancer cell panel viability, ATPlite luminescence, 48 h; series mostly up to 57.5 µM
# Method in brief: as §2
# Hek293T = assay: as above; conditions: Gynecologic cancer cell panel viability, ATPlite luminescence, 48 h, control line for the selectivity index; series mostly up to 57.5 µM
# Method in brief: as §2
# JEG-3 = assay: as above; conditions: Gynecologic cancer cell panel viability, ATPlite luminescence, 48 h; series mostly up to 57.5 µM
# Method in brief: as §2
# OV90 = assay: as above; conditions: Gynecologic cancer cell panel viability, ATPlite luminescence, 48 h; series mostly up to 57.5 µM
# Method in brief: as §2
# PA-1 = assay: as above; conditions: Gynecologic cancer cell panel viability, ATPlite luminescence, 48 h; series mostly up to 57.5 µM
# Method in brief: as §2
# Tov-21-G = assay: as above; conditions: Gynecologic cancer cell panel viability, ATPlite luminescence, 48 h; series mostly up to 57.5 µM
# Method in brief: as §2
# SKOV3 = assay: as above; conditions: Gynecologic cancer cell panel viability, ATPlite luminescence, 48 h; series mostly up to 57.5 µM
# Method in brief: as §2
# Potency is read from the fitted curve at half-maximal effect.
Compound,Potency (MCC-13),Potency (MCC-26),Potency (MKL-1),Potency (MKL-2),Potency (UISO),Potency (WaGa),Potency (C33A),Potency (CAOV3),Potency (CASKI),Potency (Es-2),Potency (HeLa),Potency (Hek293T),Potency (JEG-3),Potency (OV90),Potency (PA-1),Potency (Tov-21-G),Potency (SKOV3)
Cc1ccccc1C(=O)N1CC/C(=N\OS(=O)(=O)O)c2ccc(Cl)cc21,inactive,inactive,inactive,inactive,inactive,inactive,inactive,inactive,inactive,inactive,inactive,inactive,inactive,inactive,inactive,inactive,–
CCCCC(=O)OCC(=O)[C@H]1[C@H](C)C[C@H]2[C@@H]3C[C@H](F)C4=CC(=O)C=C[C@]4(C)[C@@]3(F)[C@@H](O)C[C@@]21C,inactive,inactive,inactive,inactive,inactive,inactive,inactive,–,inactive,inactive,inactive,inactive,inactive,inactive,inactive,inactive,inactive
C[N+]1(CC2COC(c3ccccc3)(c3ccccc3)O2)CCCCC1 (stereo unspecified),inactive,inactive,inactive,–,inactive,inactive,inactive,inactive,inactive,inactive,inactive,inactive,inactive,–,inactive,inactive,–
C[N+](C)(CCOc1ccccc1)Cc1cccs1,inactive,inactive,inactive,inactive,inactive,–,inactive,–,inactive,inactive,inactive,inactive,inactive,inactive,inactive,inactive,inactive
O=C(NO)c1ccccc1,inactive,inactive,inactive,–,inactive,32.6 µM (active),inactive,inactive,inactive,inactive,inactive,inactive,inactive,inactive,inactive,inactive,inactive
CCOC(=O)N1CCC(Nc2ccc(Cl)cc2N)CC1,inactive,inactive,21.1 µM (active),26.6 µM (active),–,inactive,inactive,–,inactive,inactive,inactive,inactive,inactive,–,–,inactive,inactive
CC(=O)N(CC(=O)N(C)C)c1ccccc1,inactive,inactive,inactive,inactive,inactive,inactive,inactive,–,–,inactive,inactive,inactive,–,–,–,inactive,inactive
CC(C)(c1ccc(O)cc1)c1ccc(O)cc1,inactive,inactive,inactive,inactive,–,–,inactive,inactive,inactive,inactive,inactive,inactive,inactive,–,inactive,inactive,inactive
Cc1nc2n(c(=O)c1CCN1CCC(C(=O)c3ccc(F)cc3)CC1)CCS2,inactive,inactive,inactive,–,inactive,–,inactive,inactive,inactive,inactive,inactive,inactive,inactive,–,inactive,inactive,inactive
CC(CC1c2ccccc2CCc2ccccc21)CN(C)C (stereo unspecified),inactive,inactive,inactive,–,inactive,inactive,inactive,–,inactive,inactive,inactive,–,inactive,17.8 µM (active),inactive,inactive,–
C=CCNc1nc(NCC=C)nc(N2CCN(C(c3ccc(F)cc3)c3ccc(F)cc3)CC2)n1,inactive,inactive,inactive,–,–,–,inactive,–,inactive,inactive,inactive,–,inactive,–,inactive,inactive,–
CC1CC(=O)NN=C1c1ccc(NCC(C)(C)NCC(O)COc2cc(Cl)ccc2C#N)cc1 (stereo unspecified),inactive,inactive,inactive,inactive,inactive,inactive,–,inactive,inactive,inactive,inactive,inactive,inactive,inactive,inactive,inactive,inactive
C=CC[N+]1([C@H]2C[C@H]3[C@@H]4CC[C@H]5C[C@H](OC(C)=O)[C@@H](N6CCCCC6)C[C@]5(C)[C@H]4CC[C@]3(C)[C@H]2OC(=O)CC)CCCCC1,inactive,inactive,inactive,–,inactive,inactive,inactive,inactive,inactive,inactive,inactive,inactive,inactive,–,inactive,inactive,inactive
CCCC(=O)c1cc(O)c(O)cc1O,inactive,inactive,–,27.3 µM (active),–,–,inactive,inactive,inactive,inactive,inactive,inactive,inactive,inactive,–,inactive,–
